Results from PubChem BioAssay (NCI).
This is part of a sample that, as a whole, favours compounds with a hit. Of some 83,000 tested, about 20% had one in any assay.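 Compound tested at a single concentration for 48 hours in 96-well plates; a percent growth value below 10 was scored as active.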 Calls of active or inactive are those of the source.

Experiments:
Experiment in all cases: NCI-60 one-dose screen, 48 h (100 = growth as untreated, 0 = no growth, -100 = all killed)
Conditions in all cases: 10 µM
NCI-H23 lung = test system: NCI-H23 lung
NCI-H226 lung = test system: NCI-H226 lung
NCI-H322M lung = test system: NCI-H322M lung
HOP-62 NSCLC = test system: HOP-62 NSCLC
NCI-H460 lung = test system: NCI-H460 lung
NCI-H522 lung = test system: NCI-H522 lung
A549/ATCC NSCLC = test system: A549/ATCC NSCLC
786-0 renal = test system: 786-0 renal
COLO 205 colon = test system: COLO 205 colon
DU-145 prostate = test system: DU-145 prostate
K-562 leukemia = test system: K-562 leukemia
MALME-3M melanoma = test system: MALME-3M melanoma
MDA-MB-231 breast = test system: MDA-MB-231 breast
SF-268 CNS = test system: SF-268 CNS
SF-295 CNS = test system: SF-295 CNS
SF-539 CNS = test system: SF-539 CNS
UACC-257 melanoma = test system: UACC-257 melanoma
M14 melanoma = test system: M14 melanoma
HCT-15 colon = test system: HCT-15 colon

Measured: growth

COc1ccc(/C(=C2/O[C@@H]([C@H]3COC(C)(C)O3)[C@H]3OC(C)(C)O[C@@H]23)c2cc(OC)c(OC)c(OC)c2)cc1O
inactive: NCI-H23 lung 81.2% | NCI-H226 lung 113% | NCI-H322M lung 91.5% | HOP-62 NSCLC 91.3% | NCI-H460 lung 104% | NCI-H522 lung 51.8% | A549/ATCC NSCLC 80.1% | 786-0 renal 86.3% | COLO 205 colon 121% | DU-145 prostate 45.6% | K-562 leukemia 10.2% | MALME-3M melanoma 69.6% | MDA-MB-231 breast 54.5% | SF-268 CNS 37.8% | SF-295 CNS 77.6% | SF-539 CNS 21.5% | UACC-257 melanoma 126% | M14 melanoma 19.5% | HCT-15 colon 32.5%

O=C(Cc1csc2nc(-c3ccc(Cl)cc3)cn12)N/N=C/c1ccccc1O
active: DU-145 prostate -8.65%
inactive: NCI-H23 lung 59.5% | NCI-H226 lung 56.2% | NCI-H322M lung 51.4% | HOP-62 NSCLC 40.3% | NCI-H460 lung 18.5% | NCI-H522 lung 49.2% | A549/ATCC NSCLC 36.9% | 786-0 renal 32.9% | COLO 205 colon 16.5% | K-562 leukemia 41% | MALME-3M melanoma 74.5% | MDA-MB-231 breast 35.5% | SF-268 CNS 37.9% | SF-295 CNS 37.6% | SF-539 CNS 67.3% | UACC-257 melanoma 46.5% | M14 melanoma 47.1% | HCT-15 colon 17.2%

COc1ccccc1CNCCN1C(=O)c2ccc3c4c(ccc(c24)C1=O)C(=O)N(CCNCc1ccccc1OC)C3=O
active: NCI-H23 lung -70.5% | NCI-H226 lung -74.7% | NCI-H322M lung -65.4% | HOP-62 NSCLC -79.8% | NCI-H460 lung -91.3% | NCI-H522 lung -83.4% | A549/ATCC NSCLC -93% | 786-0 renal -82.4% | COLO 205 colon -97.5% | DU-145 prostate -100% | K-562 leukemia -43.8% | MALME-3M melanoma -92% | MDA-MB-231 breast -18.4% | SF-268 CNS -79.5% | SF-295 CNS -56.7% | SF-539 CNS -97.3% | UACC-257 melanoma -96.4% | M14 melanoma -94% | HCT-15 colon -77.1%

ClCCOCCn1cnc2c(Cl)nc(Cl)nc21
inactive: NCI-H23 lung 55.1% | NCI-H226 lung 74.8% | NCI-H322M lung 89.9% | HOP-62 NSCLC 88.6% | NCI-H460 lung 28.5% | NCI-H522 lung 60.1% | A549/ATCC NSCLC 60.7% | 786-0 renal 87.6% | COLO 205 colon 88.1% | K-562 leukemia 28.2% | MALME-3M melanoma 112% | MDA-MB-231 breast 58.2% | SF-268 CNS 45.3% | SF-295 CNS 70.2% | SF-539 CNS 96.8% | UACC-257 melanoma 59.9% | M14 melanoma 46.5% | HCT-15 colon 18.4%
active: DU-145 prostate -5.51%

CCN(CC)CCSCCCNc1c2ccc(Cl)cc2nc2ccc(OC)cc12
inactive: NCI-H226 lung 48.7%
active: NCI-H23 lung -30.8% | NCI-H322M lung -35.6% | HOP-62 NSCLC -31.6% | NCI-H460 lung -39.7% | NCI-H522 lung -79.1% | A549/ATCC NSCLC -29.5% | 786-0 renal -37.3% | COLO 205 colon -82.9% | DU-145 prostate 1.82% | K-562 leukemia -13.3% | MALME-3M melanoma -69.1% | MDA-MB-231 breast -59.9% | SF-268 CNS -39.2% | SF-295 CNS -79% | SF-539 CNS -75.2% | UACC-257 melanoma -77.1% | M14 melanoma -73.7% | HCT-15 colon -30.8%

CCCN(CCC)CCC(O)c1cc2c(c3ccccc13)CCCC2 (stereo not given)
inactive: NCI-H23 lung 79.8% | NCI-H226 lung 81.1% | NCI-H322M lung 99.1% | HOP-62 NSCLC 79.4% | NCI-H460 lung 98.9% | NCI-H522 lung 74.2% | A549/ATCC NSCLC 92.3% | 786-0 renal 84.3% | COLO 205 colon 77% | DU-145 prostate 106% | K-562 leukemia 82.5% | MALME-3M melanoma 95% | MDA-MB-231 breast 79.1% | SF-268 CNS 83.3% | SF-295 CNS 85.4% | SF-539 CNS 85.4% | UACC-257 melanoma 95.8% | M14 melanoma 91.9% | HCT-15 colon 81.4%

O=C(CC(C(=O)c1ccccc1)N1CCOCC1)c1ccccc1 (stereo not given)
inactive: NCI-H23 lung 97.4% | NCI-H226 lung 90.3% | NCI-H322M lung 109% | HOP-62 NSCLC 106% | NCI-H460 lung 102% | NCI-H522 lung 74.7% | A549/ATCC NSCLC 91.9% | 786-0 renal 98.8% | COLO 205 colon 58.5% | DU-145 prostate 101% | K-562 leukemia 40.5% | MALME-3M melanoma 101% | MDA-MB-231 breast 92.7% | SF-268 CNS 97.6% | SF-295 CNS 92.9% | SF-539 CNS 96.7% | UACC-257 melanoma 93.8% | M14 melanoma 101% | HCT-15 colon 85%

CCN(CC)CCCC(C)Nc1ccc2ccc(Cl)cc2n1 (stereo not given)
inactive: NCI-H23 lung 98.5% | NCI-H226 lung 93.1% | NCI-H322M lung 102% | HOP-62 NSCLC 86.9% | NCI-H460 lung 102% | NCI-H522 lung 92% | A549/ATCC NSCLC 98.3% | 786-0 renal 93.8% | COLO 205 colon 95.7% | DU-145 prostate 114% | K-562 leukemia 95.6% | MALME-3M melanoma 115% | MDA-MB-231 breast 90.3% | SF-268 CNS 96.8% | SF-295 CNS 95.3% | SF-539 CNS 101% | M14 melanoma 103% | HCT-15 colon 102%

CN1CCC2(CC1)NC(=O)c1c(c3ccc(Cl)c(Cl)c3n1C)C2C#N (stereo not given)
inactive: NCI-H23 lung 76.6% | NCI-H226 lung 53.8% | NCI-H322M lung 85.6% | HOP-62 NSCLC 58% | NCI-H460 lung 49% | NCI-H522 lung 76.3% | A549/ATCC NSCLC 63.7% | 786-0 renal 68.7% | COLO 205 colon 58% | DU-145 prostate 92.4% | K-562 leukemia 80.1% | MALME-3M melanoma 98.3% | MDA-MB-231 breast 55% | SF-268 CNS 67.4% | SF-295 CNS 94.9% | SF-539 CNS 76% | UACC-257 melanoma 65.2% | M14 melanoma 23.8% | HCT-15 colon 82.6%
